Screening results: PubChem BioAssay, Buhrlage Lab, Dana-Farber Cancer Institute and Novartis Institutes for BioMedical Research (Cambridge, Mass)
USP28 inh = inhibitors of human USP28 deubiquitinase | Q96RU2 | purified USP28, Ub-rhodamine cleavage fluorescence, 30 min | AID 1645857 | hit rate 3% among 47,000 | inhibition, % at 25 µM
USP17 block = blocks human USP17 ubiquitin-rhodamine cleavage; A8MUK1; purified USP17, Ub-rhodamine cleavage fluorescence, 3 h; hit rate 6.5% among 47,000; inhibition, % at 50 µM
Target sequence (A8MUK1 whole entry, looked up): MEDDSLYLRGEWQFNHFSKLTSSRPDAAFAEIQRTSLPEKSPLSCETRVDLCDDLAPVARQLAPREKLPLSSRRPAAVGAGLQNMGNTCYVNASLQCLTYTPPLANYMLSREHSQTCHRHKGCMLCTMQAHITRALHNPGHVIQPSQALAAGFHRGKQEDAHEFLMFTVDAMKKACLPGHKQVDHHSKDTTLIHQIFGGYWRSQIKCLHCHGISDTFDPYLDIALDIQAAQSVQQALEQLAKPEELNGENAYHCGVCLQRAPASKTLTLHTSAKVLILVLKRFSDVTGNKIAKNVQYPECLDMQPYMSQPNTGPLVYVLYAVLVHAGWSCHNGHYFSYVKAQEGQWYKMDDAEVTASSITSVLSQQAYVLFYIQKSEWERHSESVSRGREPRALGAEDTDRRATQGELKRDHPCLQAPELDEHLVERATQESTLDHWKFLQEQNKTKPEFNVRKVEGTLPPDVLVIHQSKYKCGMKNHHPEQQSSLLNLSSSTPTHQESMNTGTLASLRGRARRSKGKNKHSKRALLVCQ
USP30 inh = inhibitors of human USP30 deubiquitinase; Q70CQ3; purified USP30, Ub-rhodamine cleavage fluorescence; hit rate 5.3% among 47,000; inhibition, % at 25 µM
Numbers stand for hits. Sampled rows, rich in hits. Any-hit rate of the full collection: about 11%. Rule as the data show it: active = inhibition above about 30%; inactive = the rest.

What do the screens show for `COc1ccc(-c2nc(-c3ccc4oc(C)nc4c3)no2)c(OC)c1`?
USP28 inh: inactive; USP17 block: inactive; USP30 inh: inactive

What do the screens show for `CCC(C)NC(=O)c1ccc(N2CCSc3ncccc32)s1` (centres undefined)?
USP28 inh: inactive; USP17 block: inactive; USP30 inh: inactive

How did Cc1ccccc1OCCC(=O)NC(c1ccccc1)c1ccccc1 do in these assays?
USP28 inh: inactive; USP17 block: 32; USP30 inh: inactive

What do the screens show for `COc1ccc(N(C)S(=O)(=O)c2ccc(Cl)c(C(=O)Nc3cccc(C(C)=O)c3)c2)cc1`?
USP28 inh: inactive; USP17 block: inactive; USP30 inh: inactive

What do the screens show for `CC(=O)N1CCN(C(=O)Nc2ccccc2)CC2(CC(=O)N(C)C2)C1` (centres undefined)?
USP28 inh: inactive; USP17 block: inactive; USP30 inh: inactive

What do the screens show for `CCOC(=O)N1CCN(C(=O)c2ccc(Cn3c(=O)[nH]c4cc(OC)c(OC)cc4c3=O)cc2)CC1`?
USP28 inh: inactive; USP17 block: inactive; USP30 inh: inactive

What do the screens show for `Cc1cc(-c2cccc(S(=O)(=O)N3CCOCC3)c2)n2c(nc3ccccc32)c1C#N`?
USP28 inh: inactive; USP17 block: inactive; USP30 inh: inactive

What do the screens show for `COc1nc2c(c(-c3ccco3)c1C#N)Cc1cc(NC(C)=O)ccc1-2`?
USP28 inh: inactive; USP17 block: 39; USP30 inh: inactive

How did Cc1sc2ncn3c(=O)n(CC(=O)Nc4ccc(F)c(Cl)c4)nc3c2c1C do in these assays?
USP28 inh: inactive; USP17 block: 53; USP30 inh: inactive

How did Cc1onc(-c2ccccc2)c1CNC(=O)C1CCN(c2nccc(C(F)(F)F)n2)CC1 do in these assays?
USP17 block: 76

How did Cc1ccc(NC(=O)c2noc3c2CCc2sccc2-3)nc1 do in these assays?
USP28 inh: inactive; USP17 block: 32; USP30 inh: inactive

Results for COc1ccc(-c2nc(SCC(=O)Nc3ccccc3F)n[nH]2)cc1 ?
USP28 inh: inactive; USP17 block: inactive; USP30 inh: inactive

Results for CC(C)NC(=O)c1cn(-c2ncccc2-c2nc(C(C)(C)C)no2)cn1 ?
USP28 inh: inactive; USP17 block: inactive; USP30 inh: inactive

Results for CCN1CCn2c(-c3cnn(C)c3)cnc2C12CCN(C(=O)CC(C)C)CC2 ?
USP28 inh: inactive; USP17 block: inactive; USP30 inh: inactive

What do the screens show for `Cn1cc(C(=O)NCc2ccc3c(c2)OCO3)c(S(=O)(=O)N2CCCCC2)n1`?
USP28 inh: inactive; USP17 block: inactive; USP30 inh: inactive

What do the screens show for `Cc1cccc(NC(=O)Cn2cnc(-c3nc(C)cs3)c2)c1`?
USP28 inh: inactive; USP17 block: inactive; USP30 inh: inactive

What do the screens show for `CCN1CC2(CCN(C(=O)c3cc(C)[nH]n3)CC2)COc2ccccc2S1(=O)=O`?
USP28 inh: inactive; USP17 block: inactive; USP30 inh: inactive

What do the screens show for `O=C(NC1CCN(c2cc(-c3ccccc3)[nH]n2)CC1)c1ccncc1`?
USP28 inh: inactive; USP17 block: inactive; USP30 inh: inactive

How did O=C(N[C@H]1[C@H](O)[C@H](O)C[C@@H]1c1ccncc1)C1CC1 do in these assays?
USP28 inh: inactive; USP17 block: inactive; USP30 inh: inactive

Results for CC(=O)Nc1ccc(S(=O)(=O)Nc2ccc(OCc3ccccc3)cc2)cc1 ?
USP28 inh: inactive; USP17 block: inactive; USP30 inh: inactive

Results for c1ccc(COc2ccc3[nH]c4c(c3c2)CCCCCC4)cc1 ?
USP28 inh: inactive; USP17 block: 42; USP30 inh: inactive

What do the screens show for `Cc1cccc(CCNC(=O)CCc2nnc3n(CCc4ccccc4)c(=O)c4ccccc4n23)c1`?
USP28 inh: inactive; USP17 block: inactive; USP30 inh: 39.0

What do the screens show for `Cc1nc(C(C)C)ncc1C(=O)NC1CCCCC1`?
USP28 inh: inactive; USP17 block: inactive; USP30 inh: inactive

Results for CCn1c(SCC(=O)c2c(N)n(CC(C)C)c(=O)n(C)c2=O)nnc1-c1ccccc1 ?
USP28 inh: inactive; USP17 block: 58; USP30 inh: inactive

What do the screens show for `O=C1NCCCn2cc(S(=O)(=O)NCc3ccccc3)cc21`?
USP28 inh: inactive; USP17 block: inactive; USP30 inh: inactive

Results for COc1ccccc1-c1nc(-c2cn(-c3ccccc3)nn2)no1 ?
USP28 inh: inactive; USP17 block: inactive; USP30 inh: inactive

What do the screens show for `COc1cc(NC(=O)N2CCCCCC2c2cccs2)cc(OC)c1` (centres undefined)?
USP28 inh: inactive; USP17 block: inactive; USP30 inh: inactive

How did c1ccc(Oc2ccc(-c3ccc4ccccc4n3)cc2)cc1 do in these assays?
USP28 inh: inactive; USP17 block: inactive; USP30 inh: inactive

What do the screens show for `O=C(c1cnccn1)N1CCCC(c2ncc(Cc3ccccc3Cl)o2)C1` (centres undefined)?
USP28 inh: inactive; USP17 block: inactive; USP30 inh: inactive

Results for Cc1cc(C(=O)N2CC(C(=O)Nc3ccc(F)c(Cl)c3)C2)no1 ?
USP28 inh: inactive; USP17 block: inactive; USP30 inh: inactive

How did COc1ccc(C(=O)Nc2cc(C)c(O)c(-c3nc4ncccc4o3)c2)cc1Cl do in these assays?
USP28 inh: inactive; USP17 block: inactive; USP30 inh: inactive

Results for Cc1onc(-c2ccccc2)c1CNC(=O)c1ccccc1C(=O)O ?
USP28 inh: inactive; USP17 block: inactive; USP30 inh: inactive

What do the screens show for `Cc1ccc(CNC(=O)CN2C(=O)C3CCCN3C(=O)c3cccc(C)c32)cc1` (centres undefined)?
USP28 inh: inactive; USP17 block: inactive; USP30 inh: inactive

Results for O=C(C1CC1)N1CCC2(CC1)OCCN(Cc1cccnc1)c1ccccc12 ?
USP28 inh: inactive; USP17 block: inactive; USP30 inh: inactive

How did Fc1ccc(F)c(-c2nnc(-c3ccc(-n4ccnc4)nc3)o2)c1 do in these assays?
USP28 inh: inactive; USP17 block: 46.5; USP30 inh: inactive

Results for COc1cccc(-c2nc(Cn3cccc(-c4nc(C)no4)c3=O)no2)c1 ?
USP28 inh: inactive; USP17 block: inactive; USP30 inh: inactive

How did COc1cccc(C2CC(=O)Nc3n[nH]c(-c4ccccc4)c32)c1 (centres undefined) do in these assays?
USP28 inh: inactive; USP17 block: 68; USP30 inh: 63

Results for CCCCNC(=O)c1cc2cn(C3CC3)cc2s1 ?
USP28 inh: inactive; USP17 block: 41; USP30 inh: inactive

How did COc1cccc(N2C(=O)CN(S(C)(=O)=O)CC2(C)C(=O)NCc2ccccc2)c1 (centres undefined) do in these assays?
USP28 inh: inactive; USP17 block: inactive; USP30 inh: inactive

Results for CC(=O)c1cccc(NC(=O)c2sc3nc(-c4cccc([N+](=O)[O-])c4)cn3c2C)c1 ?
USP28 inh: inactive; USP17 block: inactive; USP30 inh: inactive

Results for Cc1ccc(-n2nc(C(=O)NCc3ccccc3)c3ncn(C)c(=O)c32)cc1 ?
USP28 inh: inactive; USP17 block: inactive; USP30 inh: inactive

Results for Cc1sc2nc(C3CC3)n(C3CCN(C(=O)CC(C)C)CC3)c(=O)c2c1C ?
USP28 inh: inactive; USP17 block: inactive; USP30 inh: 40

What do the screens show for `O=C(Nc1cccc(C(F)(F)F)c1)N1CCCn2c(nc3ccccc32)C1`?
USP28 inh: 32; USP17 block: 37; USP30 inh: 79

Results for Cc1ccc(Cn2c(=O)c3ccccc3n3c(CCC(=O)NCC4CCCO4)nnc23)cc1 (centres undefined) ?
USP28 inh: inactive; USP30 inh: 39.1
